Results from PubChem BioAssay (Tox21).
“And” between values parts separate entries of the source, which are not always exact repeats. Equal values may be shown once. Results filed as inconclusive are left out. Entries that show only a call come without a potency. The source made the active and inactive calls. Unless noted, calls come from the whole dose curve; as a rule, active = well fitted curve in the direction sought with a large enough effect in the repeat runs; inconclusive = weak or mixed curves; inactive = no such curve, though single readings can be large; an effect the other way counts as inactive or inconclusive.

How the values were obtained:
[1] = qHTS assay to identify small molecule antagonists of the progesterone receptor (PR) signaling pathway - cell viability counter screen (AID 1346798); note: series mostly up to about 92 µM; nearly all actives have a fitted effect of over 50% in size
In short: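 Counter screen for cytotoxicity: viability of PR-UAS-bla HEK293T cells was measured with CellTiter-Glo luminescence following 16 hr compound exposure in the presence of R5020.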

[2] = qHTS assay to identify small molecule agonists of the progesterone receptor (PR) signaling pathway - cell viability counter screen (AID 1346799; calls by dose curve; note: nearly all actives have a fitted effect of over 45% in size)
In short: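 Cells (PR-UAS-bla HEK293T) are plated at 3,000/well in 2% charcoal-stripped FBS medium, rested 6 hr, dosed and incubated 16 hr at 37C. CellTiter-Glo is then added and luminescence measured after 30 min at room temperature.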

[3] = qHTS assay to identify small molecule antagonists of the TGF-beta/Smad signaling pathway - cell viability counter screen (AID 1346824); note: nearly all actives have a fitted effect of over 50% in size
In short: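 Cytotoxicity counter-screen run in the same wells as the beta-lactamase Smad reporter read: CellTiter-Glo luminescence after 30 min at room temperature. HEK 293T SBE-bla cells had 5 hr compound exposure at 37 C with TGF-beta1 (0.25 ng/mL stock).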

[4] = qHTS assay to identify small molecule agonists of the TGF-beta/Smad signaling pathway - cell viability counter screen (AID 1346829); note: top concentration of the series differs between compounds; nearly all actives have a fitted effect of over 45% in size
In short: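 Here the cytotoxicity of library compounds is measured in SBE-bla HEK 293T cells treated for 5 hr, using CellTiter-Glo added to wells already read for the beta-lactamase reporter.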

[5] = qHTS assay to identify small molecule agonists of the TGF-beta/Smad signaling pathway (AID 1346859; active = well fitted activation curve with a large enough effect in the signal ratio in the repeat runs, not every such curve was filed as active; the % refers to the signal ratio; note: series mostly up to about 77 µM)
In short: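 Reporter line: HEK 293T with stably integrated SBE-controlled beta-lactamase. Compound exposure lasts 5 hr at 37 C and 5% CO2; substrate loading follows for 2 hr at room temperature, with emission read at 460 and 530 nm.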

[6] = target: Thyrotropin-releasing hormone receptor (Homo sapiens) (UniProt P34981); assay: qHTS assay to identify small molecule antagonists of the thyrotropin-releasing hormone receptor (TRHR) signaling pathway (AID 1346877; active = well fitted inhibition curve with a large enough effect in the repeat runs, not every such curve was filed as active; note: series mostly up to about 51 µM)
Sequence of Thyrotropin-releasing hormone receptor (Homo sapiens) (P34981 whole entry, looked up): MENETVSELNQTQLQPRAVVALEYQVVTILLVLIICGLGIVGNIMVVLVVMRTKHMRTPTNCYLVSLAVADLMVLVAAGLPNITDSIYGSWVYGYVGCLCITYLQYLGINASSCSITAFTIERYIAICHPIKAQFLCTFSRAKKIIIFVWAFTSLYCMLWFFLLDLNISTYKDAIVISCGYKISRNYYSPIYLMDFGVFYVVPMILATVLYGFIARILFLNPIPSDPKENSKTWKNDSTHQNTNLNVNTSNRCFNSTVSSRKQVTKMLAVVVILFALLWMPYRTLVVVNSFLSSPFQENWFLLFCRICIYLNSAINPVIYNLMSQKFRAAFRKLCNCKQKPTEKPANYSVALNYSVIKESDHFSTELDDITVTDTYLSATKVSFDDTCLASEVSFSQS
In short: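 HEK293/TRHR cells, 18 h, 37 °C; Ca2+ dye 2 h; cpd 5 min RT; TRH 1 nM final; fluorescence read 3 min, 1 s intervals; 15 concs, triplicate.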

[7] = target: Thyrotropin-releasing hormone receptor (Homo sapiens) (UniProt P34981); assay: qHTS assay to identify small molecule agonists of the thyrotropin-releasing hormone receptor (TRHR) signaling pathway (AID 1346891; calls by dose curve;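 note: HEK293 cells expressing TRHR with calcium dye readout; series mostly up to about 58 µM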)
In short: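 Cells: TRHR-Hek293, seeded and incubated 18 h. Dye loading: 2 h at 37 °C. Compound added from DMSO stock by pin tool. Read-out: kinetic calcium fluorescence over 3 min.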

[8] = Human pregnane X receptor (PXR) small molecule agonists, qHTS cell viability counter screen (AID 1346977); note: nearly all actives have a fitted effect of over 50% in size; note: potency is the fitted concentration of half-maximal effect
In short: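 Cytotoxicity counter screen run in the same wells as the PXR luciferase assay, using PXR-Luc HepG2 cells in charcoal-stripped serum medium. Viability: CellTiter-Fluor fluorescence after 24hr compound treatment.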

[9] = target: Progesterone receptor (Homo sapiens) (UniProt P06401); assay: qHTS assay to identify small molecule agonists of the progesterone receptor (PR) signaling pathway (AID 1346784; calls by dose curve; note: nearly all actives have a fitted effect of over 30% in size)
Sequence of Progesterone receptor (Homo sapiens) (P06401 whole entry, looked up): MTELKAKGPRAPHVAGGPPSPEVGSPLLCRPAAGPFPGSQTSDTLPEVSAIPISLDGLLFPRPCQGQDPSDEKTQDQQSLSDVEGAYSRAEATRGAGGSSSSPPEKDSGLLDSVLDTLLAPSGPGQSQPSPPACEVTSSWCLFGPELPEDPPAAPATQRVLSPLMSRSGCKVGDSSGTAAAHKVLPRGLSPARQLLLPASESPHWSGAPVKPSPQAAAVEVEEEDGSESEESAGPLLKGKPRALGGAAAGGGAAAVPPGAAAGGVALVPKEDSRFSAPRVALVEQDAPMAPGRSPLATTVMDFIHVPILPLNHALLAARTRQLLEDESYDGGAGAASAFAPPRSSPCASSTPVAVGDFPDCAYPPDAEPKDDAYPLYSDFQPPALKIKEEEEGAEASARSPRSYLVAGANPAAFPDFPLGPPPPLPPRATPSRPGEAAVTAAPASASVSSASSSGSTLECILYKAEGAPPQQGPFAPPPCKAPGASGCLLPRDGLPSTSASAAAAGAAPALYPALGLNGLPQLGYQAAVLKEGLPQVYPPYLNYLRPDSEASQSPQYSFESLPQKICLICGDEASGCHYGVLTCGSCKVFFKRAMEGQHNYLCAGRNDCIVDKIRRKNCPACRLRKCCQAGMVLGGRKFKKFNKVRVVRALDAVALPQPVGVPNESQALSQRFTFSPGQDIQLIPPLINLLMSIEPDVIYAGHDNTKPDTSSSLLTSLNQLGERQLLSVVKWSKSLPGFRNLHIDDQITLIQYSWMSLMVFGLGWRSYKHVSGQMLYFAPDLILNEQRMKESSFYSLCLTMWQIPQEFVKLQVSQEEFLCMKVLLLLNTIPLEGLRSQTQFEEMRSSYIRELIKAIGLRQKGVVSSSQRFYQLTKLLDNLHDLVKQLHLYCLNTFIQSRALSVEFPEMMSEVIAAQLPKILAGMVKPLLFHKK
In short: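 Cells (PR-UAS-bla HEK 293T, GripTite) were plated in assay medium containing 2% charcoal-stripped FBS and incubated 6 hr. Test compounds in DMSO were added for 16 hr at 37C. FRET substrate was then loaded for 2 hr at room temperature before fluorescence reading.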

[10] = target: Progesterone receptor (Homo sapiens) (UniProt P06401); assay: qHTS assay to identify small molecule antagonists of the progesterone receptor (PR) signaling pathway (AID 1346795; active = well fitted inhibition curve with a large enough effect in the signal ratio in the repeat runs, not every such curve was filed as active; the % refers to the signal ratio; note: potency is the fitted concentration of half-maximal effect)
In short: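 Antagonist mode: compounds tested against 1 nM (final) promegestone stimulation in HEK293T cells expressing PR-UAS-bla reporter, 16 hr at 37C, 5% CO2; beta-lactamase activity detected via B/G FRET substrate after 2 hr at room temperature.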

Row | SMILES | Potency [1] | Potency [2] | Potency [3] | Potency [4] | outcome [5] | Potency [6] | Potency [7] | Potency [8] | Potency [9] | Potency [10]
1 | O=C(CCCN1CCC(O)(c2ccc(Cl)cc2)CC1)c1ccc(F)cc1 | inactive | inactive | inactive | inactive | inactive | inactive | inactive | 27.3 µM (active) and 23.7 µM (active) | – | –
2 | CCCCCCCCCCC(CO)CCCCCCCC (stereo not drawn) | inactive | inactive | inactive | inactive | inactive | – | – | inactive | – | –
3 | C1CN(SSN2CCOCC2)CCO1 | inactive | inactive | – | inactive | – | inactive | – | inactive | inactive | inactive
4 | COCCOCCOCCO | inactive | inactive | inactive | inactive | inactive | inactive | – | inactive | inactive | –
5 | [O-]/[N+](=N\O)c1ccccc1 | inactive | inactive | inactive | inactive | inactive | inactive | – | inactive | inactive | –
6 | O=C(O)c1cc(=O)[nH]c(=O)[nH]1 | – | inactive | inactive | inactive | inactive | – | – | inactive | inactive | inactive
7 | CCOC(=O)C(C)Oc1ccc(Oc2cnc3cc(Cl)ccc3n2)cc1 (stereo not drawn) | inactive | inactive | inactive | inactive | – | – | – | inactive | inactive | inactive
8 | c1ccc2c(c1)ccc1ncccc12 | inactive | inactive | inactive | inactive | inactive | inactive | – | inactive | inactive | –
9 | CCC/C=C/C=O | – | inactive | inactive | inactive | inactive | inactive | inactive | inactive | inactive | inactive
10 | C[C@]12CC[C@@H]3c4ccc(O)cc4CC[C@H]3[C@@H]1CC[C@@H]2O | – | – | inactive | inactive | inactive | inactive | – | inactive | – | –
11 | Oc1ccc(C(c2ccc(O)cc2)C(Cl)(Cl)Cl)cc1 | – | inactive | inactive | inactive | inactive | inactive | – | inactive | – | 12.1 µM (active)
12 | CCCCCCCC/C=C\CCCCCCCC(=O)O | inactive | inactive | inactive | inactive | inactive | inactive | inactive | inactive | – | –
13 | OC[C@@H](O)[C@@H](O[C@@H]1O[C@H](CO)[C@H](O)[C@H](O)[C@H]1O)[C@H](O)[C@@H](O)CO | inactive | inactive | inactive | inactive | inactive | – | – | inactive | – | –
14 | COc1cc([C@H]2Oc3cc([C@H]4Oc5cc(O)cc(O)c5C(=O)[C@@H]4O)ccc3O[C@@H]2CO)ccc1O | inactive | inactive | inactive | inactive | – | inactive | – | inactive | inactive | –
15 | Cc1ccc(N)c([N+](=O)[O-])c1 | inactive | inactive | inactive | inactive | inactive | inactive | – | inactive | inactive | –
16 | C=C[C@H]1CN2CC[C@H]1C[C@H]2[C@H](O)c1ccnc2ccc(OC)cc12 | inactive | inactive | – | inactive | inactive | inactive | inactive | 30.6 µM (active) | inactive | inactive
